This is a sample that favours compounds with a hit; in the whole collection about 7% have one here.
S2 tox: viability counter-screen for ATXN expression inhibitors | Potency, µM (top dose mostly 56.7 µM), usual class: cytotoxic | S2 cells (HEK-293 line with an ATXN2-luciferase reporter) viability, CellTiter-Fluor protease fluorescence, 24 h | 0.49% of 400,000 active | AID 651635; note: potency is the fitted concentration of half-maximal effect; nearly all actives have a fitted effect of over 40% in size
D3 ag: D3 dopamine receptor (human) agonism | P35462 | D3R DiscoveRx beta-arrestin cells, luminescence, 90 min | max activation, % | 0.58% of 410,000 active | AID 652048; in the data active = max activation above about 30%; note: 0% is about no effect
Target sequence (P35462 whole entry, looked up): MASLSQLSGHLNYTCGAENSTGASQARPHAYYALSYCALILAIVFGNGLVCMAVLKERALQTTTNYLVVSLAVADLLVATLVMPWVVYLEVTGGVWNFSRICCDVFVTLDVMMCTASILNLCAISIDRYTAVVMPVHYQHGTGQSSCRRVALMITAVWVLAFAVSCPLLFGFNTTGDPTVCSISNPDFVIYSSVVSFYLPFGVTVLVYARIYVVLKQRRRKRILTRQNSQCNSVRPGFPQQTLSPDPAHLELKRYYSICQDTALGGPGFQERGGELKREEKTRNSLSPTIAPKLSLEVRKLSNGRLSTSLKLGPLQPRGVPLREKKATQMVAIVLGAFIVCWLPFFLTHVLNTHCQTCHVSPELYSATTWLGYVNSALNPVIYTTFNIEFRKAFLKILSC
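Cells at 1500/well, incubated overnight, then treated with pinned compounds (dopamine as control) for 90 min at 37 degrees C. DiscoveRx reagent added for 30 - 60 minutes at room temperature; luminescence read.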
Integrin act MD: activators of alpha7 integrin expression for muscular dystrophy; alpha7betagal myoblasts, beta-gal FDG fluorescence, 48 h; Potency, µM (titrated, usually from 38.3 µM), for the others: at the highest dose activation, hits mostly activators; 0.064% of 350,000 active;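 note: potency is the fitted concentration of half-maximal effect; 100% = response of the positive control SU9516; nearly all actives have a fitted effect of over 60% in size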
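alpha7betagal+/- myoblasts (passage 13, 250/well) treated 48 h at 37C with compounds at 1:260 dilution of DMSO stock. Lysed, then beta-galactosidase activity read as FDG fluorescence (ex 480/em 540) after 30 min, with pre-read for autofluorescence.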
IL1B secr inh: blocks inflammasome-driven IL-1 beta release; 4.7% of 360,000 active; activity change, % at 57.5 µM; THP-1 LPS/ATP IL-1B secretion, AlphaLISA, 16 h; hits give low values; AID 743279; in the data active = activity change below about -50%; inconclusive = mostly about -30% to -49%; note: % is set by controls: 0 for no effect and ±100 for the full control effect
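Secreted IL-1B measured by AlphaLISA bead assay after 16 h compound exposure of THP-1 cells; compounds (final up to 57.5 uM) added 1 h before LPS (250 ng/mL) and ATP (1.25 mM) stimulation; lower signal means less secretion.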
D3 antag: antagonists of human D3 dopamine receptor; max response, negative = inhibition, %; D3R cells, DiscoveRx beta-arrestin luminescence, antagonist mode; hits give low values; AID 652054; 2.5% of 360,000 active; in the data active = max response below about -50%; inconclusive = no clear call, values can overlap the other calls; note: % is set by controls: 0 for no effect and ±100 for the full control effect
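Cells expressing the human receptor were seeded at 1500 cells/well, incubated overnight at 37 degrees C in 5% CO2, then exposed to library compounds with dopamine controls for 90 minutes at 37 degrees C before luminescent detection.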
ATXN2 expr inh: reduces ATXN2 reporter expression in HEK-293 cells. HEK-293 ATXN2-luciferase reporter, luminescence, 24 h. Potency, µM (highest dose often 57 µM), for the others: at the top dose activity change, negative = inhibition, actives largely listed as inhibitors. 0.72% of 360,000 active; note: potency is the fitted concentration of half-maximal effect; % is set by controls: 0 for no effect and ±100 for the full control effect; nearly all actives have a fitted effect of over 55% in size
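qHTS (up to 57 uM final) was run with 24 h compound exposure of reporter cells at 37 °C. Each well was multiplexed: SteadyGlo luminescence measured ATXN2-luciferase expression after a fluorogenic Gly-Phe-AFC viability readout (25 uM final).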
An asterisk follows results filed as active. Unless noted, calls come from the whole dose curve; as a rule, active = well fitted curve in the direction sought with a large enough effect; inconclusive = small, poorly fitted or top-dose-only effect, or another doubt; inactive = no such curve, though single readings can be large; an effect the other way counts as inactive or inconclusive.

`COc1cc(/C=N/NC(=O)c2sc3nc(C)cc(C)c3c2N)ccc1O` gave S2 tox inactive, D3 ag 14.2, Integrin act MD -9.0%, IL1B secr inh -88.7*, D3 antag 38.8 and ATXN2 expr inh -21.5%.
Screening COc1ccc(CNc2oc(-c3ccc(COc4ccc(OC)cc4)o3)nc2C#N)cc1 returned S2 tox inactive, D3 ag -3.0 and ATXN2 expr inh -19.2%.
Screening CN1CCN(C(=O)CCNC(=O)Cn2ccc3ccccc3c2=O)CC1 returned S2 tox inactive, D3 ag -2.8, Integrin act MD 11.5%, IL1B secr inh -0.6, D3 antag inconclusive and ATXN2 expr inh -12.6%.
For N#Cc1c(N)oc(-c2ccc3c(c2)OCO3)c1-c1ccc2c(c1)OCO2 the results were S2 tox inconclusive, D3 ag -2.7, Integrin act MD -35.2%, IL1B secr inh -61.0*, D3 antag 14.4 and ATXN2 expr inh -0.5%.
For O=C(Nc1ccc(N2CCN(C(=O)c3ccco3)CC2)c(Cl)c1)c1cc2ccccc2o1 the results were D3 ag 35.5*, Integrin act MD -55.5%, IL1B secr inh -105.0*, D3 antag -1.0 and ATXN2 expr inh 20µM*.
O=C(CCc1nnc2ccc(NCc3ccco3)nn12)Nc1ccc(F)cc1F was read as S2 tox inactive, D3 ag 2.9, Integrin act MD -33.9%, IL1B secr inh -0.9 and D3 antag 5.3.
`Cc1ccc(Cc2c(C)nc3c(-c4ccccc4)c(C)[nH]n3c2=O)cc1` gave S2 tox inconclusive, D3 ag -13.1 and ATXN2 expr inh 15.8µM*.
CCN(CC(=O)NCc1ccc(Cl)cc1)C(=O)CSc1cc(C)ccc1C was read as S2 tox inactive, D3 ag -2.7, Integrin act MD 0.0%, IL1B secr inh -57.5*, D3 antag -4.1 and ATXN2 expr inh -5.7%.
`COc1ccc2oc(C(=O)c3ccccc3)c(NC(=O)CN3CCN(C)CC3)c2c1` gave S2 tox inactive, D3 ag 2.7, Integrin act MD -5.1%, IL1B secr inh -17.8, D3 antag 5.3 and ATXN2 expr inh -3.3%.
For O=[N+]([O-])c1cccc(Cl)c1NCCNS(=O)(=O)c1ccccc1 the results were S2 tox inactive, D3 ag 3.1, Integrin act MD -1.3%, IL1B secr inh inconclusive, D3 antag -55.7* and ATXN2 expr inh -16.6%.
Screening N#Cc1c(Nc2ccc(Cl)cc2)s[nH]c1=O returned S2 tox inactive, D3 ag -5.6, Integrin act MD -44.8%, IL1B secr inh -72.5*, D3 antag -14.9 and ATXN2 expr inh 13.0%.
Screening CC(=O)Nc1ccc(N2C(=O)CC(Sc3nc4ccccc4s3)C2=O)cc1 (stereo not given) returned S2 tox inactive, D3 ag -1.8, Integrin act MD 15.8%, IL1B secr inh 20.5 and D3 antag 11.0.
O=c1c2ccccc2oc2ccc(Oc3ccccc3)cc12 was read as S2 tox inactive, D3 ag 6.3, Integrin act MD -4.8%, IL1B secr inh -10.4, D3 antag 0.0 and ATXN2 expr inh 112.6%.
`CC(=O)c1cc(C#N)c(Oc2ccc(Cl)cc2Cl)nc1C` gave S2 tox inactive, D3 ag 3.4, Integrin act MD 15.5%, IL1B secr inh 19.8, D3 antag -55.5* and ATXN2 expr inh -6.9%.
Screening COCOc1cccc(CN2CCC2(C)C(=O)Nc2cc(OC)ccc2OC)c1 (stereo not given) returned S2 tox inactive, D3 ag 9.1, IL1B secr inh 23.8, D3 antag 49.1 and ATXN2 expr inh -11.2%.
For CC1(C(=O)NCCC(F)(F)F)Cc2c(-c3cccc(C(F)(F)F)c3)ccnc2O1 (stereo not given) the results were S2 tox inconclusive, D3 ag 2.5, IL1B secr inh 0.0, D3 antag 6.1 and ATXN2 expr inh -16.9%.
Screening CC(C)CCNC(=O)COc1ccc2c(c1)C(=O)CC(C)(C)O2 returned S2 tox inactive, D3 ag 2.3, Integrin act MD 25.8%, IL1B secr inh 16.9, D3 antag 4.1 and ATXN2 expr inh 51.3%.
O=C(Cc1c(F)cccc1Cl)Nc1ccc(S(=O)(=O)N2CCOCC2)cc1 was read as S2 tox inactive, D3 ag 0.4, Integrin act MD 18.5%, IL1B secr inh -19.9, D3 antag 2.6 and ATXN2 expr inh 6.5%.
Screening COC(=O)c1ccc(/C=C/C(=O)c2ccc(OC)c(OC)c2)cc1 returned S2 tox inconclusive, D3 ag 1.3, Integrin act MD -63.2%, IL1B secr inh -58.9*, D3 antag -12.4 and ATXN2 expr inh inconclusive.
`CCOc1ccc(NC(=O)c2cnc3ccccn3c2=O)cc1` gave S2 tox inactive, D3 ag 5.2 and ATXN2 expr inh 13.6%.
`CCc1cccc(C)c1NC(=O)C(CC)n1nc(C)c2c(C)n(-c3ccccc3)nc2c1=O` (stereo not given) gave S2 tox inactive, D3 ag 2.3 and ATXN2 expr inh -12.0%.
CC(=O)N1N=C(c2ccccc2O)CC1c1cccs1 (stereo not given) was read as S2 tox inactive, D3 ag 4.4, Integrin act MD 3.1%, IL1B secr inh -65.2*, D3 antag -8.4 and ATXN2 expr inh 0.4%.
For CC1(C)CC(=O)c2cc(OCC(=O)NCCN3CCCc4ccccc43)ccc2O1 the results were S2 tox inactive, D3 ag -30.6, Integrin act MD -2.9%, IL1B secr inh 14.4, D3 antag -67.5* and ATXN2 expr inh -6.2%.
For O=C(Nc1ccc(N2CCCC2)c(Cl)c1)c1ccccc1F the results were S2 tox inactive, D3 ag -1.5, Integrin act MD -5.3%, IL1B secr inh -50.4* and D3 antag 4.6.
`COc1cc(/C=N/NC(=O)CCn2c3ccccc3c3ccccc32)cc(OC)c1OC` gave S2 tox inactive, D3 ag 41.7*, Integrin act MD -28.5%, IL1B secr inh 0.0, D3 antag 71.4 and ATXN2 expr inh -0.9%.
`O=C(C[n+]1cc(-c2ccc(Cl)cc2)n2c1CCCCC2)c1ccccc1` gave S2 tox inactive, D3 ag -30.4, Integrin act MD -20.0%, IL1B secr inh -61.7*, D3 antag -62.6* and ATXN2 expr inh 23.6%.
Screening CC(=O)c1cccc(-c2ccnc3c2CC(C(=O)Nc2ccc(Cl)cc2)O3)c1 (stereo not given) returned S2 tox inconclusive, D3 ag -15.4, IL1B secr inh -7.9, D3 antag -60.9* and ATXN2 expr inh inconclusive.

Compound activity from PubChem BioAssay.
